# Calls of active or inactive are those of the source. The calls were made as follows: active = hit-call score of the fitted dose curve at least 0.9, where 1 is the maximum; inactive = score below 0.9.
# What was measured:
# Details in all cases: mRNA level, 48 h; actives raise or lower the signal
# [1] = read-out: CYP2E1 (gene 1571); test: LTEA_HepaRG_CYP2E1: Life Technologies and Expression Analysis (LTEA) Assay for CYP2E1 using HepaRG (AID 2283485)
# Method in brief: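 HepaRG cells in serum-free induction medium exposed 48 h to test chemicals, 8 half-log concentrations up to 100 uM in 0.5% DMSO, duplicate. CYP2E1 mRNA by qRT-PCR, normalized to ACTB, GAPDH, POLR2A; bidirectional fit versus DMSO.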
# [2] = read-out: CYP4A11 (gene 1579); test: LTEA_HepaRG_CYP4A11: Life Technologies and Expression Analysis (LTEA) Assay for CYP4A11 using HepaRG (AID 2283486)
# Method in brief: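 Differentiated HepaRG cells, 48 h after plating, exposed in duplicate for 48 h to 8 half-log concentrations up to 100 uM in 0.5% DMSO in serum-free induction medium. CYP4A11 mRNA measured by TaqMan qRT-PCR, normalized to ACTB, GAPDH and POLR2A.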
# [3] = read-out: Cytochrome P450 3A4 (Homo sapiens) (UniProt P08684); test: LTEA_HepaRG_CYP3A4: Life Technologies and Expression Analysis (LTEA) Assay for CYP3A4 using HepaRG (AID 2283487)
# Method in brief: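 CYP3A4 transcript measured by TaqMan qRT-PCR and normalized to three housekeeping genes after 48 h chemical exposure of human HepaRG cells. Top concentration 100 uM, half-log steps, 0.5% DMSO vehicle; gain or loss fitted against DMSO baseline.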
# [4] = read-out: DNA damage-inducible transcript 3 (DDIT3), DDIT3 (gene 1649); test: LTEA_HepaRG_DDIT3: Life Technologies and Expression Analysis (LTEA) Assay for DNA damage-inducible transcript 3 (DDIT3) using HepaRG (AID 2283488)
# Method in brief: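 Differentiated human HepaRG cells in serum-free induction medium were exposed in duplicate for 48 h to 8 concentrations (top 100 uM, half-log steps, 0.5% DMSO). DDIT3 mRNA measured by TaqMan qRT-PCR, normalized to ACTB/GAPDH/POLR2A; bidirectional fit versus DMSO.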
# [5] = read-out: Pro-epidermal growth factor (Homo sapiens) (UniProt P01133); test: LTEA_HepaRG_EGF: Life Technologies and Expression Analysis (LTEA) Assay for Epidermal growth factor (EGF) using HepaRG (AID 2283489)
# Method in brief: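 HepaRG cells (~100,000/well, 48 h pre-culture) exposed in duplicate for 48 h in serum-free induction medium to 8 half-log concentrations up to 100 uM in 0.5% DMSO. EGF mRNA by qRT-PCR, normalized to ACTB/GAPDH/POLR2A; bidirectional fit versus DMSO.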
# [6] = read-out: Early growth response protein 1 (EGR1) transcription factor, EGR1 (gene 1958); test: LTEA_HepaRG_EGR1: Life Technologies and Expression Analysis (LTEA) Assay for Early growth response protein 1 (EGR1) transcription factor using HepaRG (AID 2283490)
# Method in brief: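 Differentiated HepaRG cells in serum-free induction medium exposed 48 hours, duplicate, to 8 half-log concentrations up to 100 uM in 0.5% DMSO. EGR1 mRNA measured by TaqMan qRT-PCR, normalized to ACTB, GAPDH, POLR2A; bidirectional fit versus DMSO.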
# [7] = read-out: Ezrin (EZR), EZR (gene 7430); test: LTEA_HepaRG_EZR: Life Technologies and Expression Analysis (LTEA) Assay for Ezrin (EZR) using HepaRG (AID 2283491)
# Method in brief: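 HepaRG, 48 h chemical exposure, 8-pt half-log series from 100 uM, 0.5% DMSO vehicle, duplicates. Read-out: EZR mRNA by TaqMan qRT-PCR (Fluidigm array), housekeeping-normalized; bidirectional curve fit vs DMSO baseline.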
# [8] = read-out: Cytochrome P450 3A7 (Homo sapiens) (UniProt P24462); test: LTEA_HepaRG_CYP3A7: Life Technologies and Expression Analysis (LTEA) Assay for CYP3A7 using HepaRG (AID 2283492)
# Method in brief: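 Differentiated HepaRG cells in serum-free induction medium exposed 48 h in duplicate to 8-point half-log series from 100 uM top in 0.5% DMSO. CYP3A7 mRNA by qRT-PCR, normalized to ACTB/GAPDH/POLR2A, bidirectional fit versus DMSO.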
# [9] = read-out: CYP3A5 (gene 1577); test: LTEA_HepaRG_CYP3A5: Life Technologies and Expression Analysis (LTEA) Assay for CYP3A5 using HepaRG (AID 2283493)
# Method in brief: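 Differentiated HepaRG cells in serum-free induction medium were dosed 48 h with test chemicals (8-point half-log series, top 100 uM, 0.5% DMSO, duplicate). CYP3A5 mRNA measured by qRT-PCR, normalized to ACTB, GAPDH, POLR2A; bidirectional fit versus DMSO.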
# [10] = read-out: Fatty Acid-Binding Protein 1 (FABP1), FABP1 (gene 2168); test: LTEA_HepaRG_FABP1: Life Technologies and Expression Analysis (LTEA) Assay for Fatty Acid-Binding Protein 1 (FABP1) using HepaRG (AID 2283494)
# Method in brief: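 Differentiated human HepaRG cells exposed 48 h in serum-free induction medium to eight half-log concentrations up to 100 uM (0.5% DMSO), duplicate. FABP1 mRNA by qRT-PCR, normalised to ACTB, GAPDH, POLR2A; bidirectional fitting against DMSO.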
# [11] = read-out: Cytochrome P450 4A22 (Homo sapiens) (UniProt Q5TCH4); test: LTEA_HepaRG_CYP4A22: Life Technologies and Expression Analysis (LTEA) Assay for Cytochrome P450 4A22 (CYP4A22) using HepaRG (AID 2283495)
# Method in brief: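 Differentiated HepaRG cells in serum-free induction medium exposed 48 h in duplicate to eight half-log concentrations up to 100 uM in 0.5% DMSO. CYP4A22 mRNA quantified by TaqMan qRT-PCR, normalized to ACTB, GAPDH and POLR2A; bidirectional fit versus DMSO.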
# [12] = read-out: Cytochrome P450 7A1 (Homo sapiens) (UniProt P22680); test: LTEA_HepaRG_CYP7A1: Life Technologies and Expression Analysis (LTEA) Assay for Cytochrome P450 7A1 (CYP7A1) using HepaRG (AID 2283496)
# Method in brief: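 Gene expression endpoint in human HepaRG liver cells treated for 48 h with test chemicals (up to 100 uM, 0.5% DMSO). Values come from bidirectional concentration-response fitting versus DMSO.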
# [13] = read-out: Glutathione S-Transferase (GSTA2), GSTA2 (gene 2939); test: LTEA_HepaRG_GSTA2: Life Technologies and Expression Analysis (LTEA) Assay for Glutathione S-Transferase (GSTA2) using HepaRG (AID 2283497)
# Method in brief: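 Differentiated human HepaRG cells were exposed in duplicate for 48 h in serum-free induction medium, 8 points from 100 uM top in half-log steps, 0.5% DMSO. GSTA2 mRNA was measured by TaqMan qRT-PCR, normalized to ACTB, GAPDH and POLR2A; bidirectional fit versus DMSO.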
# [14] = read-out: Glutamate-cysteine ligase catalytic (GCLC), GCLC (gene 2729); test: LTEA_HepaRG_GCLC: Life Technologies and Expression Analysis (LTEA) Assay for Glutamate-cysteine ligase catalytic (GCLC) using HepaRG (AID 2283498)
# Method in brief: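 Differentiated HepaRG cells exposed 48 h in serum-free induction medium, eight-point half-log series topping at 100 uM in 0.5% DMSO, duplicates. GCLC mRNA by qRT-PCR normalized to ACTB, GAPDH and POLR2A, fitted bidirectionally versus DMSO.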
# [15] = read-out: growth arrest and DNA damage 45 (GADD45G), GADD45G (gene 10912); test: LTEA_HepaRG_GADD45G: Life Technologies and Expression Analysis (LTEA) Assay for growth arrest and DNA damage 45 (GADD45G) using HepaRG (AID 2283499)
# Method in brief: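 Differentiated human HepaRG cells, 48 h post-plating, exposed 48 h in serum-free induction medium to 8 half-log concentrations (top 100 uM, 0.5% DMSO) in duplicate. GADD45G mRNA measured by Fluidigm TaqMan qRT-PCR, normalized to ACTB, GAPDH, POLR2A; bidirectional fit versus DMSO.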
# [16] = read-out: Glutamate-cysteine ligase regulatory (GCLM), GCLM (gene 2730); test: LTEA_HepaRG_GCLM: Life Technologies and Expression Analysis (LTEA) Assay for Glutamate-cysteine ligase regulatory (GCLM) using HepaRG (AID 2283500)
# Method in brief: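 Differentiated human HepaRG cells exposed 48 h in serum-free induction medium to 8-point half-log concentrations (top 100 uM, 0.5% DMSO), in duplicate. GCLM mRNA quantified by qRT-PCR, normalized to ACTB, GAPDH, POLR2A; bidirectional fitting versus DMSO.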
# [17] = read-out: Glutathione S-transferase M3 (GSTM3), GSTM3 (gene 2947); test: LTEA_HepaRG_GSTM3: Life Technologies and Expression Analysis (LTEA) Assay for Glutathione S-transferase M3 (GSTM3) using HepaRG (AID 2283501)
# Method in brief: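 Differentiated human HepaRG cells were exposed in duplicate for 48 h in serum-free induction medium, 8 points from 100 uM top in half-log steps, 0.5% DMSO. GSTM3 mRNA was measured by TaqMan qRT-PCR, normalized to ACTB, GAPDH and POLR2A; bidirectional fit versus DMSO.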
# [18] = read-out: Heat shock 70 kDa protein 1 (HSPA1A), gene 3303; test: LTEA_HepaRG_HSPA1A: Life Technologies and Expression Analysis (LTEA) Assay for Heat shock 70 kDa protein 1 (HSPA1A) using HepaRG (AID 2283502)
# Method in brief: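 Differentiated human HepaRG cells in serum-free induction medium were exposed in duplicate for 48 h to eight concentrations (top 100 uM, half-log steps, 0.5% DMSO). HSPA1A mRNA was quantified by qRT-PCR, normalized to ACTB, GAPDH and POLR2A, and fitted bidirectionally against DMSO.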
# [19] = read-out: Hypoxia-inducible factor 1-alpha (Homo sapiens) (UniProt Q16665); test: LTEA_HepaRG_HIF1A: Life Technologies and Expression Analysis (LTEA) Assay for Hypoxia-inducible factor 1 (HIF1A) Trancription factor using HepaRG (AID 2283503)
# Method in brief: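 HepaRG, 48 h exposure, 8-pt half-log series from 100 uM, 0.5% DMSO vehicle, duplicates. Readout: HIF1A transcript by qRT-PCR (Fluidigm array), housekeeping-normalised. Bidirectional curve fit vs DMSO baseline.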
# [20] = read-out: 3-Hydroxy-3-Methylglutaryl-CoA Synthase 2 (HMGCS2), HMGCS2 (gene 3158); test: LTEA_HepaRG_HMGCS2: Life Technologies and Expression Analysis (LTEA) Assay for 3-Hydroxy-3-Methylglutaryl-CoA Synthase 2 (HMGCS2) using HepaRG (AID 2283504)
# Method in brief: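 Human HepaRG cells in serum-free induction medium were exposed in duplicate for 48 h to 8-point half-log series from 100 uM top in 0.5% DMSO. HMGCS2 mRNA measured by TaqMan qRT-PCR, normalised to ACTB, GAPDH, POLR2A; bidirectional fit versus DMSO.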
# Chain of Cytochrome P450 3A7 (Homo sapiens) (P24462 whole entry, looked up): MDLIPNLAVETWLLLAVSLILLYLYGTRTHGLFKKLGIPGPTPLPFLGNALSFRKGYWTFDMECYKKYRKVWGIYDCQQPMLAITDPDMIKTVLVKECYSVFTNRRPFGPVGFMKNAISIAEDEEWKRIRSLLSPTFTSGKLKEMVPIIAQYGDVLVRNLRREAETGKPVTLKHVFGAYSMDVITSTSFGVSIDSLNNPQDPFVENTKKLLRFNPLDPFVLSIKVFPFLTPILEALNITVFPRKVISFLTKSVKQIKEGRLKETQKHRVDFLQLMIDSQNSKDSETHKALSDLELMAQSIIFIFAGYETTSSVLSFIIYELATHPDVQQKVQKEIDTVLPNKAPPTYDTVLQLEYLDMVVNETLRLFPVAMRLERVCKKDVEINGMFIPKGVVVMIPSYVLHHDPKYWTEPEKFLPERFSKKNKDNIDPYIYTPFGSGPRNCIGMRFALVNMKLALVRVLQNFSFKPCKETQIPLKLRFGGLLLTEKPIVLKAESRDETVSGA
# Chain of Cytochrome P450 3A4 (Homo sapiens) (P08684 whole entry, looked up): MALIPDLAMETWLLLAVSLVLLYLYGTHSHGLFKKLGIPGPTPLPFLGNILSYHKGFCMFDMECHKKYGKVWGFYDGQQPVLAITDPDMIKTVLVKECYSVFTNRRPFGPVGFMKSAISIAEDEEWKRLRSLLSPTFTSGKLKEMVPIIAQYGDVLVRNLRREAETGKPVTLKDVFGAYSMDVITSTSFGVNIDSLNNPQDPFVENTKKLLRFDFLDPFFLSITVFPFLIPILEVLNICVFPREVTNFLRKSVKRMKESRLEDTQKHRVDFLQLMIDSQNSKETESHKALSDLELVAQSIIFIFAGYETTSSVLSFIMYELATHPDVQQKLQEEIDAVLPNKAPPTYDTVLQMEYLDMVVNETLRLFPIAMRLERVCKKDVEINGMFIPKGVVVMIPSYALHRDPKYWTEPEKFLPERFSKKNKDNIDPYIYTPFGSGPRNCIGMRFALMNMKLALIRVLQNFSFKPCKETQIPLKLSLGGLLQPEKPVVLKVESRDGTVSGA
# Chain of Hypoxia-inducible factor 1-alpha (Homo sapiens) (Q16665 whole entry, looked up): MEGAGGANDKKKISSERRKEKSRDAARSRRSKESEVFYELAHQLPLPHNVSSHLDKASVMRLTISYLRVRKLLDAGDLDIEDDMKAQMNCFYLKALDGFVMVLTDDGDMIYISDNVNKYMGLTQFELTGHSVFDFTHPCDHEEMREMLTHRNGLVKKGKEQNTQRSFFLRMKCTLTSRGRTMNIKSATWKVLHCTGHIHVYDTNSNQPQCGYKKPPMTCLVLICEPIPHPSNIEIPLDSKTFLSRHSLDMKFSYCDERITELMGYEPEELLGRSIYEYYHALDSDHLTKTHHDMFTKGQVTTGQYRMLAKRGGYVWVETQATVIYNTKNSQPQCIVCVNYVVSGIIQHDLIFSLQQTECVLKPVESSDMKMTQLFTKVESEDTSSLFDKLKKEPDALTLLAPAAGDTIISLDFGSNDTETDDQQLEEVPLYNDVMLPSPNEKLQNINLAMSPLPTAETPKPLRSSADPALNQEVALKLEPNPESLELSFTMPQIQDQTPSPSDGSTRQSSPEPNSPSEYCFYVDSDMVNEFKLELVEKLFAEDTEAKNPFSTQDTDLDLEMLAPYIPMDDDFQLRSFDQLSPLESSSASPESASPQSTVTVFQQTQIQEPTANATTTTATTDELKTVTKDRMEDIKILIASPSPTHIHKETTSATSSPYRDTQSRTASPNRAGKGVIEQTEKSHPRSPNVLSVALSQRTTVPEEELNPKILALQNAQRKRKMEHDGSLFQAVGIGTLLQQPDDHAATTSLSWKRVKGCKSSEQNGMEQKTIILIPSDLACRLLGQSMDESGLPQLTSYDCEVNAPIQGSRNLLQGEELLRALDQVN
smiles,measurement,setting,value
ClC1=C(Cl)[C@]2(Cl)[C@@H]3[C@@H](Cl)[C@H]4O[C@H]4[C@@H]3C1(Cl)C2(Cl)Cl,AC50,[1],25.5 µM (active)
same,AC50,[2],31.1 µM (active)
same,AC50,[3],1.35 µM (active)
same,outcome,[4],inactive
same,outcome,[5],inactive
same,outcome,[6],inactive
same,outcome,[7],inactive
same,AC50,[8],1.77 µM (active)
same,outcome,[9],inactive
same,AC50,[10],50 µM (active)
same,AC50,[11],24.9 µM (active)
same,AC50,[12],13.3 µM (active)
same,AC50,[13],82.5 µM (active)
same,outcome,[14],inactive
same,outcome,[15],inactive
same,outcome,[16],inactive
same,outcome,[17],inactive
same,outcome,[18],inactive
same,outcome,[19],inactive
same,AC50,[20],18.4 µM (active)
